Data taken from PubChem BioAssay AID1159580 (chemical genetic matrix, 2015).
Where “and” joins values, the source holds several entries; their conditions need not be identical. Equal values may be shown once. About 2,000 (36%) of roughly 5,500 compounds were called active. About 18% were inconclusive and are not listed. No stated cut-off is given here; in the data, active means normalized growth mostly below about 0.91 (no sharp cut-off); inconclusive means no clear call, values can overlap the other calls; inactive means mostly above about 0.92. The list shows a part of the results.

Experiment: chemical genetic growth profiling, strain panel (AID 1159580);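 further: tested at 20 µM; growth read once vehicle control cultures reached saturation at 30 °C; 1 = growth at the plate median or of vehicle wells; lower values mean less growth of the strain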
Details: S. cerevisiae deletion strains, growth OD

Measured: normalized growth

CCOC(=O)C1=C(C)NC(C)=C(C(=O)OC)C1c1cccc([N+](=O)[O-])c1 (stereo unspecified)
inactive: locus YAL013W, strain DEP1, active compounds read low 1 and 0.987 | locus YAL021C, strain ccr4, active compounds read low 0.996 | locus YAL026C, strain drs2, active compounds read low 1.01 | locus YAL030W, strain snc1, active compounds read low 0.997 | locus YBL061C, strain skt5, active compounds read low 1 | locus YBR009C, strain hhf1, active compounds read low 1.01 | locus YBR021W, strain FUR4, active compounds read low 0.977 | locus YBR023C, strain chs3, active compounds read low 0.999 | locus YBR171W, strain sec66, active compounds read low 1.01 | locus YBR229C, strain ROT2, active compounds read low 1.01 | locus YBR231C, strain swc5, active compounds read low 0.999 | locus YBR279W, strain paf1, active compounds read low 1.01 | locus YCL011C, strain gbp2, active compounds read low 0.995 | locus YCL016C, strain dcc1, active compounds read low 1.01 | locus YCL029C, strain bik1, active compounds read low 1.01 | locus YCL061C, strain MRC1 (second series), active compounds read low 0.985 | locus YCL061C, strain MRC1, active compounds read low 1.01 | locus YCL069W, strain vba3, active compounds read low 1.01 | locus YCR088W, strain abp1, active compounds read low 1.01 | locus YDL005C, strain med2, active compounds read low 1.01 | locus YDL035C, strain GPR1, active compounds read low 1 | locus YDL040C, strain nat1, active compounds read low 1 | locus YDL074C, strain BRE1, active compounds read low 0.988 | locus YDL101C, strain DUN1, active compounds read low 1 | locus YDL134C, strain PPH21, active compounds read low 1 | locus YDL185W, strain tfp1, active compounds read low 0.996 | locus YDL192W, strain arf1, active compounds read low 1 | locus YDR001C, strain nth1, active compounds read low 1.01 | locus YDR069C, strain doa4, active compounds read low 1.01 | locus YDR101C, strain arx1, active compounds read low 0.997 | locus YDR137W, strain rgp1, active compounds read low 0.98 | locus YDR150W, strain NUM1, active compounds read low 1 | locus YDR159W, strain sac3, active compounds read low 1.01 | locus YDR162C, strain NBP2, active compounds read low 0.945 | locus YDR195W, strain ref2 1.03 | locus YDR297W, strain sur2, active compounds read low 1 | locus YDR318W, strain mcm21, active compounds read low 1.02 | locus YDR334W, strain swr1, active compounds read low 1.02 | locus YDR335W, strain msn5, active compounds read low 1.02 | locus YDR363W, strain ESC2, active compounds read low 1 | locus YDR388W, active compounds read low 1.01 | locus YDR392W, strain spt3, active compounds read low 0.946 | locus YDR502C, strain sam2, active compounds read low 1 | locus YEL003W, strain gim4, active compounds read low 1.01 | locus YEL037C, strain rad23, active compounds read low 1.01 | locus YEL061C, strain CIN8 (second series), active compounds read low 1.01 | locus YEL061C, strain CIN8, active compounds read low 0.994 | locus YER002W, strain NOP16, active compounds read low 0.933 | locus YER015W, strain faa2, active compounds read low 1.02 | locus YER016W, strain bim1, active compounds read low 1.01 | locus YER110C, active compounds read low 1.01 | locus YER111C, strain swi4, active compounds read low 1.02 | locus YER155C, strain BEM2 (second series), active compounds read low 1.03 | locus YER155C, strain BEM2, active compounds read low 0.997 | locus YER167W, strain BCK2, active compounds read low 1 | locus YFR010W, strain ubp6, active compounds read low 1.02 | locus YGL078C, strain dbp3, active compounds read low 1.01 | locus YGL086W, strain mad1, active compounds read low 1.02 | locus YGL167C, strain pmr1, active compounds read low 1 | locus YGL173C, strain kem1, active compounds read low 1.01 | locus YGL227W, strain vid30, active compounds read low 1.01 | locus YGL240W, strain doc1, active compounds read low 0.994 | locus YGL248W, strain PDE1, active compounds read low 0.998 | locus YGL253W, strain hxk2, active compounds read low 1 | locus YGR078C, strain PAC10, active compounds read low 0.977 | locus YGR135W, strain pre9, active compounds read low 0.977 | locus YGR229C, strain SMI1, active compounds read low 0.961 and 1 | locus YGR252W, strain gcn5, active compounds read low 1.02 | locus YHR013C, strain ard1, active compounds read low 1.03 | locus YHR027C, strain rpn1, active compounds read low 1.01 | locus YHR030C, strain SLT2, active compounds read low 1.01 | locus YHR079C, strain IRE1 (second series), active compounds read low 1 | locus YHR094C, strain hxt1, active compounds read low 0.994 | locus YHR129C, strain ARP1, active compounds read low 1.01 | locus YHR142W, strain chs7, active compounds read low 0.976 | locus YHR200W, strain rpn10, active compounds read low 1 | locus YIL066C, strain RNR3, active compounds read low 1.02 | locus YIL073C, strain SPO22, active compounds read low 1.04 | locus YIL125W, strain kgd1, active compounds read low 0.999 | locus YIR030C, strain dcg1, active compounds read low 0.999 | locus YJL092W, strain hpr5, active compounds read low 1 | locus YJL095W, strain BCK1 (second series), active compounds read low 1.01 | locus YJL095W, strain BCK1, active compounds read low 0.994 | locus YJL115W, strain asf1, active compounds read low 1.02 | locus YJL129C, strain trk1, active compounds read low 0.992 | locus YJL134W, strain LCB3, active compounds read low 1 | locus YJL154C, strain vps35, active compounds read low 1.02 | locus YJL164C, strain tpk1, active compounds read low 1.01 | locus YJL166W, strain qcr8, active compounds read low 1.01 | locus YJL168C, strain set2, active compounds read low 1.01 | locus YJL187C, strain SWE1 (second series), active compounds read low 1.01
